High-throughput results: PubChem BioAssay, Center for Chemical Genomics, University of Michigan
An excerpt weighted towards active compounds, which were near 0.9% of everything screened.
CDC25B-CDK2 inh: primary biochemical HTRF screen for blockers of M-phase inducer phosphatase 2 binding to CDK2/cyclin A; 0.72% of 94,000 active; P30305+P24941; HTRF CDC25B-CDK2/CyclinA binding, anti-His/anti-Flag; active compounds read high; z-score (no concentration beside the values); in the data active means z-score above about 3.2
TAR Tat displ: TAR RNA-Tat peptide displacers, HIV-1, primary screen, biochemical, FRET, FAM/TAMRA-labeled Tat | 0.6% of 100,000 active | z-score (test concentration not listed) | HIV-1 TAR RNA, Tat peptide displacement FRET; active compounds read high; active means z-score of 3 or more in at least 2 runs
Numbers without * were called inactive.

Screening CN(C)CCNC(=O)c1ccc(N2CCCc3ccccc32)s1 returned TAR Tat displ 1.7.
Cc1c(C(=O)O)sc2ncnc(NCc3ccco3)c12 was read as TAR Tat displ 1.6.
Screening O=C(Nc1ccccc1F)c1cnc2sc3c(n2c1=O)CCCC3 returned TAR Tat displ 1.1.
Screening O=C(CSc1nc(-c2ccc(Cl)cc2)nc2cc(=O)[nH]n12)Nc1ccccc1 returned TAR Tat displ 17.
Screening O=C1c2c(O)ccc(O)c2C(=O)c2c(NCCNCCO)ccc(NCCNCCO)c21 returned CDC25B-CDK2 inh -0.47 and TAR Tat displ 17*.
Screening CCc1nnc2sc(COc3ccc(Cl)cc3)nn12 returned CDC25B-CDK2 inh -0.23 and TAR Tat displ 0.08.
`O=C(Cc1ccccc1)Nc1nn2c(-c3ccccc3)nnc2s1` gave CDC25B-CDK2 inh -1.3 and TAR Tat displ 1.4.
CCOC(=O)c1cc2cc3ccc(C)cc3nc2s1 was read as CDC25B-CDK2 inh -0.68 and TAR Tat displ -0.71.
`Oc1ccc(CN2CCCCC2)c2cccnc12` gave CDC25B-CDK2 inh 14* and TAR Tat displ 1.3.
`CCc1cc2c3c([nH]c2cc1S(=O)(=O)NCCCN1CCOCC1)CC(C)(C)CC3=O` gave TAR Tat displ 2.4.
CC(=O)Nc1c2n(c3ccc(F)cc13)CC(C)(C(=O)NC1CCCCC1)N(C(C)C)C2=O (stereo not given) was read as TAR Tat displ 18*.
For COc1ccc(NC(=O)Nc2nnc(COc3ccccc3F)s2)cc1 the results were CDC25B-CDK2 inh 4.7* and TAR Tat displ 1.2.
Screening COc1ccc(C2CC(=O)Nc3nc(N)[nH]c(=O)c32)cc1 (stereo not given) returned CDC25B-CDK2 inh 1.2 and TAR Tat displ 0.84.
`CCCN1CCN(c2cnnc3c(Cl)cccc23)CC1` gave TAR Tat displ 0.29.
Screening COc1ccc(-n2nnnc2C2CCN(S(=O)(=O)c3ccc(OC)cc3)CC2)cc1 returned CDC25B-CDK2 inh -1.2 and TAR Tat displ 0.86.
`NNc1nc2ccccc2[nH]c1=S` gave CDC25B-CDK2 inh 5.5*.
`Cc1ccc(C2OC3(C(=O)c4ccccc4C3=O)C3C(=O)N(CCc4ccccc4)C(=O)C23)cc1` (stereo not given) gave CDC25B-CDK2 inh -1.5.
`Cc1nn(-c2cc(N3CCCC3)ncn2)c(C)c1CCC(=O)O` gave CDC25B-CDK2 inh -1.7 and TAR Tat displ 2.
Screening COc1cc(C2Nc3ccccc3NC3=C2C(=O)CC(c2ccccc2)C3)cc(Br)c1O (stereo not given) returned CDC25B-CDK2 inh -3.5 and TAR Tat displ -5.7.
For O=C1O[B-](c2ccccc2)(c2ccccc2)[n+]2ccccc21 the results were CDC25B-CDK2 inh 1.5.
For C=CCNC(=O)Nc1ccc2nc3c4ccccc4c4ccccc4c3nc2c1 the results were CDC25B-CDK2 inh 21*.
For CCc1nnc(NC(=O)Nc2ccc(OC)cc2)s1 the results were CDC25B-CDK2 inh -2.5.
Cc1ccc(OCc2cc(=O)n3nc(-c4ccccc4)sc3n2)cc1C was read as CDC25B-CDK2 inh 1.7 and TAR Tat displ 4.5*.
`Cc1ccc(C)c2[nH]c(=O)c(CCNC(=O)C34CC5CC(CC(C5)C3)C4)cc12` gave CDC25B-CDK2 inh -1.7.
Cc1c(C(=O)NCCc2ccsc2)sc2nc3n(c(=O)c12)CCCCC3 was read as TAR Tat displ 2.5.
For Cc1ccc(NC(=O)C2CC3CCCN3C23C(=O)Nc2ccccc23)c(C)c1 (stereo not given) the results were TAR Tat displ 0.13.
`CCc1nnc2c3ccccc3nc(NCCc3ccccc3)n12` gave CDC25B-CDK2 inh -2.8 and TAR Tat displ -0.75.
`C=CCSc1nc2c(c(=O)[nH]1)C(c1ccc(O)c(O)c1)CC(=O)N2` (stereo not given) gave CDC25B-CDK2 inh 16* and TAR Tat displ 19*.
Screening CCN(CC)c1nc(N)c([N+](=O)[O-])c(Nc2ccc(OC)cc2)n1 returned TAR Tat displ 0.57.
For COc1ccc(-c2cc3nc(C)cc(N4CCCC4)n3n2)cc1OC the results were CDC25B-CDK2 inh -3.5 and TAR Tat displ 3.2.
`Cc1cc(N2CCN(c3cccc(Cl)c3)CC2)n2nc(-c3ccco3)nc2n1` gave TAR Tat displ 1.1.
`O=C(Nc1ccc(-c2nc3ccccc3o2)cc1)c1nc(-n2cnnc2)ccc1Br` gave TAR Tat displ 7.2*.
`O=C(CN1Cc2ccccc2C1=O)NCc1ccc2c(c1)OCO2` gave TAR Tat displ -0.28.
For N#CC1=C2SCN(c3cccc(Cl)c3)CN2C(=O)CC1c1cccc(F)c1 (stereo not given) the results were CDC25B-CDK2 inh 8.4* and TAR Tat displ -1.7.
